Compounds with a hit are over-represented: about 3.4% of the library has one in this group of screens.
Mito fusion act: inhibitors of mitochondrial division or activators of mitochondrial fusion | 320,000 compounds, 0.23% hits | S. cerevisiae fusion-defective mutant growth rescue, CellTiterGlo 48 h | Potency, µM (top dose mostly 46.1 µM), inactives show top-dose growth rescue (activation), hits mostly activators; further: % of control where 0% means no effect; nearly all actives have a fitted effect of over 45% in size
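Compounds are tested for their ability to restore growth of mitochondrial fusion-defective yeast strains at non-permissive 37C in YPEG medium over 48 hours. Viability is quantified by luciferase luminescence.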
GLS inh: blocks human kidney-isoform glutaminase activity; AID 624170; O94925; 410,000 compounds, 0.21% hits; GLS enzymatic activity, qHTS titration; Potency, µM (titrated, usually from 45.5 µM), for the others: at the highest dose activity change, negative = inhibition, most hits filed as inhibitors; further: on the % scale 0 is the no-effect control and ±100 the full control effect
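Enzyme dispensed in phosphate buffer (45 mM, pH 8.2, 0.02% Tween-20), compounds pinned in, then 1 mM L-glutamine solution and the glutamate oxidase–HRP–Amplex Red mix added; fluorescence read immediately and again after 30 min at room temperature.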
PKM2 activator: PKM2 (human) enzyme activation; AID 1631; purified PKM2, Kinase-Glo ATP luminescence, activation; response scale: 0% is enzyme alone, no compound; Potency, µM (highest dose often 57.5 µM), without a hit: top-dose activation, actives largely listed as activators; 260,000 compounds, 0.34% hits; P14618; further: on the % scale 0 is the no-effect control and ±100 the full control effect; nearly all actives have a fitted effect of over 55% in size
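Purified hPK-M2 (>95% pure) converted ADP (0.1 mM final) to ATP with 0.5 mM PEP in 50 mM imidazole pH7.2, KCl, MgCl2, Tween 20, BSA; 1 h at room temperature. ATP detected by Kinase-Glo luminescence.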
VDR inh: inhibitors of human vitamin D receptor; P11473; VDR-SRC2-3 peptide fluorescence polarization, 2 h; Potency, µM, for inactives: max response, negative = inhibition, usual class: inhibitors; 400,000 compounds, 0.93% hits; AID 504847; further: on the % scale 0 is the no-effect control and ±100 the full control effect
Target sequence (P11473 whole entry, looked up): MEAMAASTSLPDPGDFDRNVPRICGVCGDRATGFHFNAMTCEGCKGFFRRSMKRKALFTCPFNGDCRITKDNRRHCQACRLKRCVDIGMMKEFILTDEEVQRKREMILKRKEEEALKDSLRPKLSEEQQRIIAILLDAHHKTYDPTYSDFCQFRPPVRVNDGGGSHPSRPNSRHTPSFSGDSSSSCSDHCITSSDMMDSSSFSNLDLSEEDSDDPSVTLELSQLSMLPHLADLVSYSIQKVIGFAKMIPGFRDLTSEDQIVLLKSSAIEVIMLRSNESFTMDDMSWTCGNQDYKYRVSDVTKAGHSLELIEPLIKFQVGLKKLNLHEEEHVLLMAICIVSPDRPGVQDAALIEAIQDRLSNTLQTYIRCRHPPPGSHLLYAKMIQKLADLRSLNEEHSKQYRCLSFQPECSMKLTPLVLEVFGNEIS
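Compounds are added to VDR with labelled SRC2-3 coactivator peptide and held 2 h at room temperature. Inhibition of the VDR–peptide interaction is then read as a change in fluorescence polarization.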
PLK1 PBD block: inhibitors of human PLK1 polo-box domain binding; Potency, µM, for the others: max response, negative = inhibition, actives largely listed as inhibitors; P53350; Plk1 PBD binding of FITC phosphopeptide, fluorescence polarization; AID 720504; 360,000 compounds, 2.8% hits; further: series mostly up to about 57 µM; on the % scale 0 is the no-effect control and ±100 the full control effect; nearly all actives have a fitted effect of over 65% in size
GCN5L2 inh: blocks human GCN5L2 histone acetyltransferase; GCN5L2 HAT assay, ThioGlo1 CoA-SH fluorescence; Potency, µM (top dose mostly 58.9 µM), inactives show at the top dose activity change, negative = inhibition, hits mostly inhibitors; 390,000 compounds, 0.21% hits; further: on the % scale 0 is the no-effect control and ±100 the full control effect
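Compounds, pin-transferred from DMSO stocks, meet 20nM GCN5L2 for 15 min before the reaction begins with H3(1-25) peptide (75uM) and acetyl-CoA (70uM). Thiol-reactive ThioGlo1 reports CoA release over 20 min at room temperature.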
An asterisk follows results filed as active; ! = not confirmed by another sample. The call rests on the fitted dose curve; in most records, active means well fitted curve in the direction sought with a large enough effect; inconclusive means small, poorly fitted or top-dose-only effect, or another doubt; inactive means no such curve, though single readings can be large; an effect the other way counts as inactive or inconclusive. Potency means the concentration at half of the fitted maximal effect.

What do the screens show for `Cc1ccc(C(=O)Nc2ccc3nc(SCC(=O)N4CCCc5ccccc54)sc3c2)cc1`?
GLS inh: -3%; VDR inh: 20%; GCN5L2 inh: -7%

What do the screens show for `CCCN1C(=O)c2ccccc2NC1c1ccc(OC)c(COc2ccc([N+](=O)[O-])cc2)c1` (stereo unspecified)?
VDR inh: -23%

What do the screens show for `CN(CC(=O)Nc1ccc(Cl)cc1)Cc1cc(=O)n2ccsc2n1`?
Mito fusion act: 18%; GLS inh: -6%; PKM2 activator: 2%; VDR inh: -2%; PLK1 PBD block: 30µM*; GCN5L2 inh: -5%

How did COCCN1C(=O)COc2ccccc2C1C(=O)Nc1c(C)cccc1C (stereo unspecified) do in these assays?
GLS inh: -7%; PLK1 PBD block: -1%

What do the screens show for `O=c1cc(-c2ccc(C3CCCCC3)cc2)[nH][nH]1`?
Mito fusion act: 2%; GLS inh: -4%; PKM2 activator: 30%; VDR inh: -22%; PLK1 PBD block: 24µM*; GCN5L2 inh: 0%

How did CC(=O)OC1CC(OC(C)=O)[C@]2(C)C(CC(=O)[C@]3(C)C2CC[C@@]2(C)C(c4ccoc4)OC(=O)C4O[C@@]423)C1(C)C (stereo partly specified) do in these assays?
VDR inh: 28µM*; GCN5L2 inh: 2%

How did COC(=O)c1c(NC(=O)CSc2nnc(-c3ccco3)n2C)sc(C)c1C do in these assays?
Mito fusion act: 1%; GLS inh: 4%; PKM2 activator: 2%; VDR inh: inconclusive; PLK1 PBD block: 30µM*; GCN5L2 inh: -3%

Results for COc1ccc(CC(=S)N2CCOCC2)cc1OC ?
Mito fusion act: -28%; GLS inh: -4%; PKM2 activator: 2%; VDR inh: -10%; PLK1 PBD block: -6%; GCN5L2 inh: -2%

How did CC(=O)N1CCN(C(=O)CC2OC(=O)c3ccccc32)CC1 (stereo unspecified) do in these assays?
Mito fusion act: -6%; GLS inh: -7%; PKM2 activator: 4%; VDR inh: inconclusive; PLK1 PBD block: 27µM*; GCN5L2 inh: -6%

How did CO/N=C/c1ccc(Sc2ccccc2)c([N+](=O)[O-])c1 do in these assays?
Mito fusion act: 29%; GLS inh: 9%; PKM2 activator: 6%; VDR inh: 3%; PLK1 PBD block: -4%; GCN5L2 inh: -6%

Results for Cc1cccc(CN2C(=O)c3ccccc3S(=O)(=O)c3ccc(C(=O)NCCCN4CCCC4)cc32)c1 ?
Mito fusion act: 13%; GLS inh: 11%; VDR inh: -16%; PLK1 PBD block: 5%; GCN5L2 inh: 0%

How did CCOC(=O)N1CCN(C(=O)c2ccc(SC)cc2OC)CC1 do in these assays?
Mito fusion act: -1%; GLS inh: 5%; PKM2 activator: 0%; VDR inh: -15%; PLK1 PBD block: 4%; GCN5L2 inh: -6%

Results for CCN(C(=O)c1cccn(Cc2ccccc2C)c1=O)c1ccccc1 ?
GLS inh: 2%; VDR inh: -1%; GCN5L2 inh: 3%

Results for CN(C)S(=O)(=O)c1cccc(COc2cccnc2[N+](=O)[O-])c1 ?
Mito fusion act: -4%; GLS inh: -3%; PKM2 activator: -5%; VDR inh: inconclusive; PLK1 PBD block: 30µM*; GCN5L2 inh: -3%

Results for O=C(Nc1cccc(C(=O)N2CCN(c3cccc(Cl)c3)CC2)c1)c1nsc2ccccc12 ?
GLS inh: 3%; VDR inh: 13%; GCN5L2 inh: -21%

How did O=C(Nc1nc(-c2ccccn2)cs1)c1cc2ccccc2o1 do in these assays?
Mito fusion act: -6%; GLS inh: 8%; VDR inh: 7%; PLK1 PBD block: -11%; GCN5L2 inh: -18%

What do the screens show for `CCNC(=O)COC(=O)/C=C/c1cccc([N+](=O)[O-])c1`?
Mito fusion act: -2%; GLS inh: -16%; PKM2 activator: 1%; VDR inh: -13%; PLK1 PBD block: -7%; GCN5L2 inh: -6%

Results for COC(=O)[C@@]1(C)[C@H]2C(=O)N(C)C(=O)[C@H]2[C@H]2CN=C(SCc3ccccc3)N21 ?
GLS inh: -4%; VDR inh: 3%; PLK1 PBD block: -4%; GCN5L2 inh: -6%

How did O=C(Nc1ccc(S(=O)(=O)Nc2cnc3ccccc3n2)cc1)c1cc(F)c(F)cc1Cl do in these assays?
Mito fusion act: -2%; GLS inh: -9%; VDR inh: inconclusive; PLK1 PBD block: 30µM*; GCN5L2 inh: -6%

Results for O=C1c2ccccc2C(=O)c2c(O)c(O)cc(O)c21 ?
GLS inh: inconclusive; VDR inh: 50µM*!; PLK1 PBD block: 27µM*; GCN5L2 inh: 7.9µM*!

How did O=C(Nc1cccc(Cl)c1)C1CCN(S(=O)(=O)Cc2ccccc2)CC1 do in these assays?
GLS inh: -4%; VDR inh: -1%; GCN5L2 inh: 2%

How did N#Cc1c(Nc2ccccc2Cl)s[nH]c1=O do in these assays?
Mito fusion act: 14%; GLS inh: inconclusive; PKM2 activator: 14%; VDR inh: inconclusive; PLK1 PBD block: inconclusive; GCN5L2 inh: inconclusive

Results for Cc1ccc(C(=O)c2oc3ccccc3c2NC(=O)c2cc(-c3ccc(Cl)cc3)on2)cc1 ?
GLS inh: -16%; VDR inh: 5%; GCN5L2 inh: 1%

How did CCCNC(=O)CSc1nnc(-c2ccco2)n1C do in these assays?
Mito fusion act: 2%; GLS inh: inconclusive; PKM2 activator: 2%; VDR inh: -15%; PLK1 PBD block: 2.7µM*; GCN5L2 inh: -6%

How did O=C(CS(=O)c1ccc(C(F)(F)F)cc1[N+](=O)[O-])Oc1ccc(Cl)cc1 (stereo unspecified) do in these assays?
Mito fusion act: 2%; GLS inh: 15%; PKM2 activator: 1%; VDR inh: 50µM*; PLK1 PBD block: 13µM*; GCN5L2 inh: -7%

Results for CCC(C)[C@H]1CNCCN1CCc1cccc(F)c1 (stereo partly specified) ?
Mito fusion act: -12%; GLS inh: 6%; VDR inh: -5%; PLK1 PBD block: -2%; GCN5L2 inh: -4%

Results for COc1nc2ccccc2nc1CCC(=O)O ?
Mito fusion act: 4%; GLS inh: 13%; PKM2 activator: 2%; VDR inh: -6%; PLK1 PBD block: 30µM*; GCN5L2 inh: -6%

How did c1coc(-c2nc(-c3ccco3)c(-c3ccco3)nc2-c2ccco2)c1 do in these assays?
Mito fusion act: 3%; GLS inh: 13µM*; PKM2 activator: inconclusive; VDR inh: 40µM*; PLK1 PBD block: 12µM*; GCN5L2 inh: inconclusive

Screening data deposited in PubChem by National Center for Advancing Translational Sciences (NCATS).
